According to PubChem BioAssay AID1845227 (National Center for Advancing Translational Sciences (NCATS), 2023):
Records with an inconclusive call do not appear. Active and inactive are the calls of the source. The call rests on the fitted dose curve; in most records, active means well fitted inhibition curve with a large enough effect; inconclusive means small, poorly fitted or top-dose-only effect; inactive means no such curve, though single readings can be large or run the other way.

Biological target: Luciferin 4-monooxygenase (Photinus pyralis) (UniProt P08659)
Assay: Confirmatory firefly luciferase (FLuc) qHTS assay for identification of artifact compounds;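 further: 0% = DMSO and -100% = no enzyme control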
Details: purified FLuc enzyme, luminescence, 5 min; series mostly up to 38.9 µM; activity change, negative = inhibition: at the top concentration
Summary of the method: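 Compounds were preincubated 15 min at room temperature with 10 uM D-luciferin and 10 uM ATP in Tris acetate pH 7.6. 10 nM Photinus pyralis luciferase was then added, and luminescence was read after 5 min.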

Activity change, negative = inhibition, inactive:
COC(=O)c1scc(-c2ccc(C)cc2)c1S(=O)(=O)N1CCN(c2ccc(C(C)=O)cc2)CC1 14.9%
CO[C@H]1[C@@H](O)[C@H](N)[C@@H](O[C@H]2O[C@H]([C@H](C)N)CC[C@H]2N)[C@H](O)[C@@H]1N(C)C(=O)CN -3.49%
O=C(Nc1ccccc1-c1nc2ccccc2s1)c1cc(Cl)cc(Cl)c1 -0.169%
O=C(/C=C/c1ccc(O)c(O)c1)c1ccc(O[C@@H]2O[C@H](CO)[C@@H](O)[C@H](O)[C@H]2O)c(O)c1O -6.71%
CCOC(=O)c1c(S(=O)(=O)N2CCCC(C(=O)Nc3cccc(C)n3)C2)c(C)n(C)c1C (centres undefined) 8.05%
COc1ccc(NC(=O)c2ncoc2-c2ccco2)cc1Cl -4.3%
O=C(Nc1nnc(-c2ccccc2)s1)c1ccc(S(=O)(=O)N2CCCC2)cc1 -2.64%
O=C(COc1ccccc1C(=O)Nc1ccccc1)Nc1cccc([N+](=O)[O-])c1 4.06%
COc1cccc(NCc2ccc(O)c3ncccc23)n1 10.5%
CC1=CC23C(=O)C(C=C(CO)[C@@H](O)[C@]2(O)[C@H]1O)[C@H]1[C@@H](C[C@H]3C)C1(C)C (some centres undefined) 2.27%
O=c1cc(-c2ccc(O)c(O)c2)oc2cc(O[C@@H]3O[C@@H](CO)[C@@H](O)[C@@H](O)[C@H]3O)cc(O)c12 6.06%
Cc1ccc(-c2nc3scc(CCNS(=O)(=O)c4ccc(F)c(C)c4)n3n2)cc1 -3.25%
CNCc1nc(-c2ccc[nH]2)c2cc(Cl)ccc2n1 -3.62%
O=c1cc(-c2ccc(O)cc2)oc2cc(O[C@@H]3O[C@H](CO)[C@H](O)[C@H](O)[C@H]3O)cc(O)c12 4.69%
